Compound activity as filed in PubChem BioAssay.
Compounds with a hit are over-represented: about 31% of the library has one in this group of screens.
CYP2C19 inh – inhibitors of human CYP2C19 | P33261 | CYP2C19 Supersomes, luciferin-H EGE luminescence, 30 min | inhibition, % at 5 µM | hit rate 21% among 96,000 | AID 778;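 active means CYP2C19 inhibition above a set limit at 5 µM in the primary screen, cut at about 50% in these data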
CYP2C9 act – increases human cytochrome P450 2C9 activity; hit rate 1.4% among 96,000; activation factor at 5 µM; recombinant CYP2C9, luciferin-H conversion, luminescence; active compounds read high; factor 1 = untreated enzyme, 0 = blocked; AID 1024; P11712;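 active means activation factor of 2 or more for CYP2C9 at a 5 µM dose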
Target sequence (P11712 whole entry, looked up): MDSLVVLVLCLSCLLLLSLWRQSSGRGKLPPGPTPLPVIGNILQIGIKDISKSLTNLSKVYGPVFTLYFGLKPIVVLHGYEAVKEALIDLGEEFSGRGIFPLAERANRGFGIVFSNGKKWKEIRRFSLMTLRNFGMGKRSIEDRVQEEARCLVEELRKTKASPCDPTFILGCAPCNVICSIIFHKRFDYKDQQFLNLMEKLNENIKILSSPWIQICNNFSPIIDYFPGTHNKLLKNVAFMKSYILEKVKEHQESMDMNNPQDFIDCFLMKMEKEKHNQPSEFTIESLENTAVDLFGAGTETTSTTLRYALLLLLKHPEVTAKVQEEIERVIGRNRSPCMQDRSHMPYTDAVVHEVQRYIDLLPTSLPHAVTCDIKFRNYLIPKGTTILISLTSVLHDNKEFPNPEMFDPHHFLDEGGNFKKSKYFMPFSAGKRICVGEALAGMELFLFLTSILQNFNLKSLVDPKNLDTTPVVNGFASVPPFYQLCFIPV
CYP2C9 inh – inhibitors of human CYP2C9 | CYP2C9 Supersomes, luciferin-H conversion, luminescence | inhibition, % at 5 µM | hit rate 20% among 96,000;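 active means blocking of liver enzyme CYP2C9 beyond about 50% at 5 µM, limit read from the data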
CYP2C19 act – increases human CYP2C19 enzyme activity | P33261 | recombinant CYP2C19, luciferin-H EGE luminescence; active compounds read high; 0 = fully inhibited enzyme, 1 = untreated enzyme | activation factor at 5 µM | 96,000 tested, under 10 active;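 active means activation factor of at least 2 at 5 µM in the primary screen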
Large screens that a line does not name were inactive.

CCCCN(CC)C(=O)CN1C(=O)c2ccccc2C1=O	none
Cc1ccc(-c2noc(CCC(=O)NCc3ccc4c(c3)OCO4)n2)cc1	none
CCOC(=O)C1=C(C)OC(N)=C(C#N)C1c1cc(F)ccc1F (stereo not given)	CYP2C19 inh 83
O=C(NNC(=O)c1ccccc1Br)c1ccc(SCC2CCCO2)c([N+](=O)[O-])c1 (stereo not given)	CYP2C9 inh 61.9
CCCCS(=O)(=O)/C=C\C1C2C=CC(C2)C1S(=O)(=O)CCCC (stereo not given)	CYP2C19 inh 76.0, CYP2C9 inh 52.5
Cc1cc(O)c2c(-c3ccccc3)cc(=O)oc2c1	CYP2C19 inh 52, CYP2C9 inh 76
CS(=O)(=O)c1ccc2nc(NC(=O)CN3CCN(Cc4ccccc4)CC3)sc2c1	CYP2C19 inh 65
C=CCn1c(SCC(=O)Nc2ccc3c(c2)OCO3)nnc1-c1ccccc1	CYP2C19 inh 54, CYP2C9 inh 52
N#Cc1ccccc1OCCN1C(=O)c2ccccc2C1=O	CYP2C19 inh 82, CYP2C9 inh 60
O=C(NCc1ccco1)C1CCCN(S(=O)(=O)c2cccc3cccnc23)C1 (stereo not given)	CYP2C19 inh 70.4, CYP2C9 act 4.1
Cc1cc(/C=C(\C#N)C(=O)OCC(=O)NC(=O)NC(C)(C)C)c(C)n1CCC(C)C	CYP2C19 inh 92.3, CYP2C9 inh 97.8
CCOC(=O)c1c(C)c(C(=O)Nc2ccc3c(c2)OCO3)c(C)n1C	none
Cc1ccccc1N1CCN(Cc2cccc(C(=O)O)c2)CC1	none
Cc1ccc2c([N+](=O)[O-])c(C)ccc2n1	none
O=C(CS(=O)c1cccc(C(F)(F)F)c1)Nc1ccccc1Cl (stereo not given)	CYP2C19 inh 54.9, CYP2C9 act 3.3
Cc1ccc(CN(c2ccc(C(=O)N3CCCC3)cc2)S(C)(=O)=O)cc1	none
CCOC(=O)c1cnn(-c2ccccc2)c1NC(=O)c1ccc(C)cc1	none
COc1ccc(CNn2c(-c3cccc(C)c3)nc3ccccc3c2=O)cc1OC	CYP2C19 inh 80.8
Cc1ccc(-c2cc(C)nc3ncnn23)cc1	none
O=C(CCCc1ccccc1)NCc1cn2ccsc2n1	none
CCCSc1nc(N)c2c3c(sc2n1)CN(C)CC3	CYP2C19 inh 81.9
CN(C)c1nc(SCCOC(=O)c2ccccc2)nc(N(C)C)n1	CYP2C19 inh 98.7, CYP2C9 inh 61.7
CCCCNC(=O)c1cn(-c2ccc(OCC)cc2)c(=O)c2cc(OC)c(OC)cc12	none
Cn1c(CNC(=O)Nc2ccccc2Cl)nnc1SCc1ccccc1	CYP2C19 inh 64.4
O=C(Nc1ccc(F)cc1F)c1cccnc1	none
CCN1C(=O)/C(=C\c2cccs2)C(C(=O)OC)=C1C	CYP2C9 inh 51
O=S(=O)(Nc1nc2ccccc2nc1NCCN1CCOCC1)c1cccc(Cl)c1	CYP2C9 inh 98.3
Cc1cc(=O)n2[nH]c(-c3ccc(F)cc3)nc2n1	none
O=C(CSc1nnc(-c2ccc(Br)cc2)o1)N1CCN(C(=O)c2ccco2)CC1	none
O=C(COc1ncnc2scc(-c3ccc(Cl)cc3)c12)NCc1ccco1	none
CCCCn1c(CCC(=O)O)ccc1-c1cccs1	none
CS(=O)(=O)N(Cc1ccccc1)c1ccc(C(=O)Nc2ccc3c(c2)OCO3)cc1	none
O=S(=O)(NCCc1cn2ccccc2n1)c1ccc2c(c1)OCCO2	CYP2C19 inh 69.6
CCc1nc(SCC(=O)Nc2cc(C)on2)c2c(=O)n(C)c(=O)n(C)c2n1	none
Cc1onc(-c2c(F)cccc2Cl)c1C(=O)Nc1cccc(Cn2cccn2)c1	CYP2C9 inh 52
O=C1OCC/C1=C\c1ccccc1O	none
CC(=NCCc1ccccc1)C1=C(O)CSC1=O	CYP2C19 inh 67
CC(C)NC(=O)c1cccc(C(F)(F)F)c1	none
CC(Sc1nc2ccccc2c(=O)[nH]1)C(=O)O (stereo not given)	none
CCCCCCSC1=C(C#N)C(c2ccc(O)cc2)CC(=O)N1 (stereo not given)	CYP2C19 inh 63, CYP2C9 inh 74
CN(C)/C=N/c1sc2c(c1C#N)CCC2	CYP2C19 inh 67.4
